Vif-A3F inh = Vif-A3F binding inhibition. HeLa A3F-eYFP + Vif (tagged APOBEC3F with the HIV-1 protein that degrades it), YFP fluorescence increase. AID 602313. Potency, µM (series often up to 46.1 µM). 390,000 tested, 0.2% active; note: nearly all actives have a fitted effect of over 65% in size
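Fluorescence increase (Ex 488/Em 500-530) after overnight compound treatment at 37 deg C flags inhibition of Vif-driven A3F-eYFP loss in stable HeLa A3F-eYFP/Vif cells seeded overnight beforehand.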
MCF10A rerep = induces DNA re-replication in MCF 10a normal breast cells. MCF 10A DNA re-replication, Hoechst nuclear intensity, 48 h. Potency, µM (doses to about 46.1 µM), actives largely listed as activators. 350,000 tested, 2.9% active. AID 624296; note: nearly all actives have a fitted effect of over 50% in size
SW480 rereplic = inducers of DNA re-replication in SW480 colon cancer cells; SW480 DNA re-replication, Hoechst DNA content imaging, 48 h; Potency, µM (top dose mostly 46.1 µM), usual class: activators; 340,000 tested, 1.8% active; AID 624297; note: nearly all actives have a fitted effect of over 55% in size
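250 cells/well; 23 nL cpd via pin tool; 48 hr, 37 C, 5% CO2; Hoechst 40 min; imager read of total nuclear intensity, ex 405/em 500-530 nm.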
IL1B secr inh = inflammasome signaling inhibition, IL-1 beta readout. THP-1 LPS/ATP IL-1B secretion, AlphaLISA, 16 h; active compounds read low. activity change, % at 57.5 µM. 360,000 tested, 4.7% active; in the data active = activity change below about -50%; inconclusive = mostly about -30% to -49%
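Secreted IL-1B measured by AlphaLISA bead assay after 16 h compound exposure of THP-1 cells; compounds (final up to 57.5 uM) added 1 h before LPS (250 ng/mL) and ATP (1.25 mM) stimulation; lower signal means less secretion.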
Giardia kill = Giardia lamblia killing. Giardia lamblia trophozoite viability. AID 540267. activity change, % at 7.66 µM, hits read low. 340,000 tested, 0.15% active; in the data active = activity change below about -80%; inconclusive = between about -30% and that limit;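 note: parasites exposed to compound for two days anaerobically before the ATP read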
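Each well holds 100 Giardia trophozoites and compound. After two days (48 hrs) at 37 deg C in anaerobic conditions, ATP is quantified by luminescence.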
Vif-A3G inh = blocks the Vif interaction with human APOBEC3G. HeLa A3G-eYFP + Vif (tagged APOBEC3G with the HIV-1 protein that degrades it), YFP fluorescence, overnight. Q9HC16. 410,000 tested, 0.076% active. Potency, µM (highest dose often 46.1 µM), usual class: inhibitors; note: nearly all actives have a fitted effect of over 60% in size
Target sequence (Q9HC16 whole entry, looked up): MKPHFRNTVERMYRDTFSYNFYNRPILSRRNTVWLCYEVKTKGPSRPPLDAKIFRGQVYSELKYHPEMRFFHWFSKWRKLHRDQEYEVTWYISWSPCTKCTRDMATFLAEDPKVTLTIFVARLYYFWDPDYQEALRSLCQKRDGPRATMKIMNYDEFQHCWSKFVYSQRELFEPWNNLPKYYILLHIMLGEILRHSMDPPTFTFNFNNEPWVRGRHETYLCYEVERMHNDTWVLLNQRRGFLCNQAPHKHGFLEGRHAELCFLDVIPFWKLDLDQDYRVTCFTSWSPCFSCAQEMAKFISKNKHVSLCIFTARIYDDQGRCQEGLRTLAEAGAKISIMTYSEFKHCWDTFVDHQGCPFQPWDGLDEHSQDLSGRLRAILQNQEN
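HeLa cells stably expressing Vif and C-terminally eYFP-tagged A3G, seeded overnight at 37 deg C, then exposed to compound by pintool overnight at 37 deg C. Rise in yellow fluorescence (Ex 488/Em 500-530, Acumen) marks blocked Vif-driven A3G degradation.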
A number is an active result; [ ] = another dose, or the depositor's remark. Sampled rows, rich in hits. Any-hit rate of the full collection: about 6.9%. Unless noted, calls come from the whole dose curve; as a rule, active = well fitted curve in the direction sought with a large enough effect; inconclusive = small, poorly fitted or top-dose-only effect, or another doubt; inactive = no such curve, though single readings can be large; an effect the other way counts as inactive or inconclusive.

How did O=C1C(Cl)=C(NCCCN2CCOCC2)C(=O)c2ccccc21 do in these assays?
Vif-A3F inh: inactive; MCF10A rerep: inconclusive; SW480 rereplic: inconclusive; IL1B secr inh: -95.6; Giardia kill: inactive; Vif-A3G inh: inactive

What do the screens show for `S=C(Nc1cccc(Cl)c1)NC1CCCCC1`?
Vif-A3F inh: inactive; MCF10A rerep: inactive; SW480 rereplic: inactive; IL1B secr inh: inactive; Giardia kill: inactive; Vif-A3G inh: inactive

What do the screens show for `Cc1ccc(C)c(NC(=O)N2CC=C(c3c[nH]c4ccccc34)CC2)c1`?
Vif-A3F inh: 25µM; Vif-A3G inh: inconclusive

Results for Clc1ccc(CONc2ncnc3nonc23)c(Cl)c1 ?
Vif-A3F inh: inactive; MCF10A rerep: inactive; SW480 rereplic: inactive; IL1B secr inh: -76; Giardia kill: inactive; Vif-A3G inh: inactive

Results for O=S(=O)(CCS(=O)(=O)c1ccccc1)c1ccccc1 ?
Vif-A3F inh: inactive; MCF10A rerep: inconclusive; SW480 rereplic: 16.4µM; IL1B secr inh: inconclusive; Giardia kill: inactive; Vif-A3G inh: inactive

Results for O=C(NC1CC2CCCC(C1)N2S(=O)(=O)c1ccccc1)c1ccccc1 (stereo not given) ?
Vif-A3F inh: inactive; MCF10A rerep: inactive; SW480 rereplic: inactive; IL1B secr inh: inactive; Giardia kill: inactive; Vif-A3G inh: inactive

What do the screens show for `Cc1cccc(NC(=S)NC(C)C(c2ccccc2)N2CCN(C)CC2)c1C` (stereo not given)?
Vif-A3F inh: inactive; MCF10A rerep: inactive; SW480 rereplic: inactive; IL1B secr inh: -50.5; Giardia kill: inactive; Vif-A3G inh: inactive

Results for O=C1C=C(O)CC(c2ccc(Cl)c(Cl)c2)C1 (stereo not given) ?
Vif-A3F inh: inactive; MCF10A rerep: 5µM; SW480 rereplic: inactive[9.22 µM]; IL1B secr inh: inactive; Giardia kill: inactive; Vif-A3G inh: inactive

What do the screens show for `Cc1cc(C)n(-c2ccc(Cl)c(Cl)c2)n1`?
Vif-A3F inh: inactive; MCF10A rerep: inactive; SW480 rereplic: inactive; IL1B secr inh: inactive; Giardia kill: inactive; Vif-A3G inh: inactive

How did NC(=O)C1CCN(c2oc(-c3cccs3)nc2S(=O)(=O)c2ccc(Cl)cc2)CC1 do in these assays?
Vif-A3F inh: inactive; MCF10A rerep: inactive; SW480 rereplic: inactive; IL1B secr inh: -55; Giardia kill: inactive; Vif-A3G inh: inactive

What do the screens show for `CCOC(=O)C1C(C(=O)OC)=C(c2ccc(OC)cc2)c2ccc(OC)cc2N1S(=O)(=O)C(F)(F)F` (stereo not given)?
Vif-A3F inh: inactive; MCF10A rerep: inactive; SW480 rereplic: inconclusive; IL1B secr inh: inactive; Giardia kill: inactive; Vif-A3G inh: inactive

What do the screens show for `COc1cnc(-c2ccccn2)nc1Oc1ccc(F)cc1F`?
Vif-A3F inh: 11µM; MCF10A rerep: inactive; SW480 rereplic: inactive; IL1B secr inh: inactive; Giardia kill: inactive; Vif-A3G inh: inactive

Results for Cn1c(=O)c2c(O)c([N+](=O)[O-])c(=O)n(C)c2n(C)c1=O ?
Vif-A3F inh: inactive; MCF10A rerep: inactive; SW480 rereplic: inactive; IL1B secr inh: inactive; Giardia kill: inactive; Vif-A3G inh: inactive

Results for O=C(CCN1C(=O)/C(=C/c2ccccc2F)SC1=S)NCCCn1ccnc1 ?
Vif-A3F inh: inactive; MCF10A rerep: 21µM; SW480 rereplic: inactive; IL1B secr inh: inactive; Giardia kill: inactive; Vif-A3G inh: inactive

Results for CCOC(=O)C1(c2ccccc2)CCCNC1=O (stereo not given) ?
Vif-A3F inh: inactive; IL1B secr inh: inactive; Vif-A3G inh: inactive

What do the screens show for `Cc1cccc(/C=C/c2nc3ccccc3c(=O)n2Cc2ccccc2)c1`?
Vif-A3F inh: inactive; MCF10A rerep: inconclusive; SW480 rereplic: inconclusive; IL1B secr inh: -70; Giardia kill: inactive; Vif-A3G inh: inactive

What do the screens show for `O=C(NC(c1ccc(-c2ccccc2)cc1)c1cnccn1)C1CCN(Cc2ccc(Oc3ccccc3)cc2)CC1` (stereo not given)?
IL1B secr inh: -52; Vif-A3G inh: inactive

What do the screens show for `COc1cc(Br)c(/C=C(\C#N)c2nc3ccccc3[nH]2)cc1OC`?
Vif-A3F inh: 25µM; Vif-A3G inh: inactive

What do the screens show for `COc1ccc(C(=O)Nc2cc(C(=O)O)cc(C(=O)O)c2)cc1Cl`?
Vif-A3F inh: inactive; MCF10A rerep: inactive; SW480 rereplic: inactive; IL1B secr inh: inactive; Giardia kill: inconclusive; Vif-A3G inh: inactive

What do the screens show for `Nc1c(C(=O)N2CCOCC2)sc2nc3c(cc12)CCCC3`?
Vif-A3F inh: inactive; MCF10A rerep: inactive; SW480 rereplic: inactive; IL1B secr inh: inactive; Giardia kill: inactive; Vif-A3G inh: inactive

Results for O=c1c(-c2nc3ccccc3s2)cccn1Cc1ccc(Cl)c(Cl)c1 ?
Vif-A3F inh: inactive; MCF10A rerep: inconclusive; SW480 rereplic: 1.16µM; IL1B secr inh: inactive; Giardia kill: inactive; Vif-A3G inh: inactive

What do the screens show for `COc1ccc(C)cc1Nc1n[n+](-c2ccccc2)c(-c2c(OC)ccc3ccccc23)s1`?
Vif-A3F inh: inconclusive; MCF10A rerep: inconclusive; SW480 rereplic: inactive[9.22 µM]; IL1B secr inh: -75; Giardia kill: inactive; Vif-A3G inh: inactive

What do the screens show for `COc1ccc(CNC(=O)c2cnc3sc(N4CCC(C)CC4)nn3c2=O)c(OC)c1`?
Vif-A3F inh: inactive; Vif-A3G inh: inactive

What do the screens show for `Cc1ccc(NC(=O)CCn2nc(-c3ccccc3)c3ccccc3c2=O)c(C)c1`?
Vif-A3F inh: inactive; Vif-A3G inh: inactive

What do the screens show for `COc1cccc(/C=N/NC(=O)N/N=C/c2cccc(OC)c2O)c1O`?
Vif-A3F inh: inactive; MCF10A rerep: inactive; SW480 rereplic: inconclusive; IL1B secr inh: -97; Giardia kill: inactive; Vif-A3G inh: inactive

How did CC(C)(C)c1cc(C(=O)NNc2ccc(OC(F)(F)F)cc2)n(Cc2ccccc2)n1 do in these assays?
Vif-A3F inh: inactive; MCF10A rerep: 18µM; SW480 rereplic: inactive; Giardia kill: inactive; Vif-A3G inh: inactive

What do the screens show for `CCc1ccc2occ(CC(=O)Nc3sc4c(c3C(=O)OC)CCC4)c2c1`?
Vif-A3F inh: inactive; Vif-A3G inh: inactive

How did Cc1cc(C)c2c(CC(=O)Nc3nnc(C(C)C)s3)coc2c1 do in these assays?
Vif-A3F inh: inactive; Vif-A3G inh: inactive

Results for O=C(c1cc(C2CC2)nc2ccccc12)N1N=C(C(F)F)CC1(O)C(F)F (stereo not given) ?
Vif-A3F inh: inactive; MCF10A rerep: inconclusive; SW480 rereplic: inactive; IL1B secr inh: inactive; Giardia kill: inactive; Vif-A3G inh: inactive

Results for O=C(NCCN1CCCCC1)c1ccc(Cn2c(SCc3ccc(F)cc3)nc3cccnc32)cc1 ?
Vif-A3F inh: inactive; Vif-A3G inh: inactive

What do the screens show for `COC(=O)c1ccc(NC(=O)c2nc(S(=O)(=O)Cc3ccccc3F)ncc2Cl)cc1`?
Vif-A3G inh: inactive

Results for COc1ccc(C2CC(c3cccc(C(F)(F)F)c3)=NN2c2ccc(S(N)(=O)=O)cc2)cc1 (stereo not given) ?
Vif-A3F inh: inactive; MCF10A rerep: inconclusive; SW480 rereplic: inconclusive; IL1B secr inh: inconclusive; Giardia kill: inactive; Vif-A3G inh: inactive
